# According to the supplement of paper PMC9694430:
# Columns and labels:
# Assay in all cases: thermal shift delta Tm vs DMSO control; higher = stronger stabilization (binding)
# Settings in all cases: 12.5 µM; protein concentration 2 µM
# [1] = test system: LOC_OS01G01410-cb001
# Summary of the method: (§1)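 Rice kinase domain constructs, made in E. coli and purified, were placed in 96-well plates at 2 μM in 19.5 μl of 100 mM potassium phosphate pH 7.5, 150 mM NaCl, 10% glycerol and 5 × SYPRO Orange, with compound in DMSO. A temperature ramp from 25°C to 95°C at 0.05°C/s was used for differential scanning fluorimetry. The melting temperature shift is a triplicate mean compared with DMSO-only protein, derived from Boltzmann fits.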
# [2] = test system: LOC_OS01G02750-cb003
# Summary of the method: as §1
# [3] = test system: LOC_OS01G10900-cb004
# Summary of the method: as §1
# [4] = test system: LOC_OS01G13800-cb001
# Summary of the method: as §1
# [5] = test system: LOC_OS01G14860-cb001
# Summary of the method: as §1
# [6] = test system: LOC_OS01G21960-cb002
# Summary of the method: as §1
# [7] = test system: LOC_OS01G39600-cb002
# Summary of the method: as §1
# [8] = test system: LOC_OS01G48390-cb002
# Summary of the method: as §1
# [9] = test system: LOC_OS01G51400-cb002
# Summary of the method: as §1
# [10] = test system: T1, LOC_OS01G52050-cb004
# T1 sequence (whole entry): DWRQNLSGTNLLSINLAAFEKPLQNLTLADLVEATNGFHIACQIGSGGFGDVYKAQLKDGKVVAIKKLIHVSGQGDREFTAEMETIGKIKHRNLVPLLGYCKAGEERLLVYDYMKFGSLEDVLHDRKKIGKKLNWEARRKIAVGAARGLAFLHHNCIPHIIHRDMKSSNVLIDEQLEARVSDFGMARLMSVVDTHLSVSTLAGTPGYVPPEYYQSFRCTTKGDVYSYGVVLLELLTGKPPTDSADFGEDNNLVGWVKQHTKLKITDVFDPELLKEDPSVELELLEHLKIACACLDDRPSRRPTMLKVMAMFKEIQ
# Summary of the method: as §1
# [11] = test system: LOC_OS01G57100-cb003
# Summary of the method: as §1
# [12] = test system: LOC_OS01G60330-cb001
# Summary of the method: as §1
# [13] = test system: LOC_OS01G60700-cb002
# Summary of the method: as §1
# [14] = test system: LOC_OS01G63280-cb003
# Summary of the method: as §1
# [15] = test system: LOC_OS01G67340-cb003
# Summary of the method: as §1
# [16] = test system: LOC_OS01G70970-cb002
# Summary of the method: as §1
# [17] = test system: LOC_OS02G07810-cb001
# Summary of the method: as §1
# [18] = test system: LOC_OS02G08530-cb003
# Summary of the method: as §1
# [19] = test system: LOC_OS02G14120-cb001
# Summary of the method: as §1
# [20] = test system: LOC_OS02G17970-cb001
# Summary of the method: as §1
# 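Further: purified Escherichia coli-expressed rice kinase domain construct.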
Structure (SMILES),thermal shift delta Tm [1],thermal shift delta Tm [2],thermal shift delta Tm [3],thermal shift delta Tm [4],thermal shift delta Tm [5],thermal shift delta Tm [6],thermal shift delta Tm [7],thermal shift delta Tm [8],thermal shift delta Tm [9],thermal shift delta Tm [10],thermal shift delta Tm [11],thermal shift delta Tm [12],thermal shift delta Tm [13],thermal shift delta Tm [14],thermal shift delta Tm [15],thermal shift delta Tm [16],thermal shift delta Tm [17],thermal shift delta Tm [18],thermal shift delta Tm [19],thermal shift delta Tm [20]
CCn1c(=O)c(-c2ccc(-c3cncs3)cc2Cl)cc2cnc(Nc3ccc(N4CCN(C)CC4)cc3)nc21,0.16 °C,-0.15 °C,0.42 °C,0.34 °C,0.12 °C,0.22 °C,-0.49 °C,-0.5 °C,0.02 °C,-0.32 °C,1.89 °C,1.07 °C,0.86 °C,0.25 °C,1.37 °C,0.17 °C,0.59 °C,0.55 °C,-0.39 °C,0.23 °C
COc1cc2c(Oc3ccc(NC(=O)C4(C(=O)Nc5ccc(F)cc5)CC4)cc3F)ccnc2cc1OCCCN1CCOCC1,2.26 °C,3.47 °C,1.69 °C,-0.35 °C,1.69 °C,0.4 °C,0.45 °C,6.85 °C,0.19 °C,4.66 °C,0.61 °C,1.45 °C,0.58 °C,0.93 °C,3.45 °C,2.5 °C,1.74 °C,1.31 °C,7.45 °C,0.62 °C
O=C1Cc2c([nH]c3ccc(Br)cc23)-c2ccccc2N1 [Kenpaullone],1.3 °C,3.93 °C,3.23 °C,1.78 °C,7.46 °C,1.74 °C,2.16 °C,3.44 °C,0.72 °C,5.21 °C,0.8 °C,2.91 °C,0.89 °C,3.38 °C,1.58 °C,5.88 °C,1.24 °C,1.62 °C,2.5 °C,2.97 °C
CN1CCN(c2ccc(-c3ccncc3-c3cc(F)c(O)c(F)c3)cc2)CC1,0.42 °C,0.81 °C,-0.45 °C,0.02 °C,0.46 °C,0.1 °C,-0.43 °C,-0.15 °C,0.11 °C,0.14 °C,0.87 °C,1.02 °C,0.66 °C,0.31 °C,0.24 °C,0.16 °C,0.06 °C,0.29 °C,1.22 °C,0.89 °C
C=CC(=O)Nc1cccc(Oc2nc(Nc3ccc(N4CCN(C)CC4)cc3OC)ncc2Cl)c1,0.1 °C,-0.5 °C,0.47 °C,0.58 °C,0.25 °C,0.29 °C,0.93 °C,1.75 °C,0.48 °C,0.54 °C,-0.16 °C,0.75 °C,0.6 °C,0.05 °C,-0.81 °C,0.44 °C,0.62 °C,1.23 °C,0.27 °C,0.24 °C
Cc1ccc(Nc2nccc(N(C)c3ccc4c(C)n(C)nc4c3)n2)cc1S(N)(=O)=O,2.81 °C,0.47 °C,1.7 °C,0.62 °C,1.21 °C,1.29 °C,1.56 °C,4.66 °C,0.3 °C,0.89 °C,0.87 °C,4.66 °C,1.25 °C,0.81 °C,0.74 °C,0.44 °C,1.5 °C,1.68 °C,3.21 °C,0.47 °C
CN1CCN(c2ccc(C(=O)Nc3n[nH]c4ccc(Cc5cc(F)cc(F)c5)cc34)c(NC3CCOCC3)c2)CC1 [Entrectinib (RXDX-101)],2.21 °C,2.9 °C,4.99 °C,-0.49 °C,0.18 °C,1.51 °C,3.51 °C,5.48 °C,0.15 °C,0.2 °C,0.09 °C,4.04 °C,0.42 °C,-0.06 °C,0.57 °C,1.01 °C,0.27 °C,3.95 °C,5.28 °C,0.09 °C
